Only some compounds are listed: those with a hit (about 3.5% of all), similar ones and a draw of the others.
Mtb FBA inh = Mtb fructose-bisphosphate aldolase inhibition; P9WQA3; AID 588726; actives 2.3% (n = 360,000); purified M. tuberculosis FBA, fluorescence read-out; inhibition, % at 1 µM
Target sequence (P9WQA3 whole entry, looked up): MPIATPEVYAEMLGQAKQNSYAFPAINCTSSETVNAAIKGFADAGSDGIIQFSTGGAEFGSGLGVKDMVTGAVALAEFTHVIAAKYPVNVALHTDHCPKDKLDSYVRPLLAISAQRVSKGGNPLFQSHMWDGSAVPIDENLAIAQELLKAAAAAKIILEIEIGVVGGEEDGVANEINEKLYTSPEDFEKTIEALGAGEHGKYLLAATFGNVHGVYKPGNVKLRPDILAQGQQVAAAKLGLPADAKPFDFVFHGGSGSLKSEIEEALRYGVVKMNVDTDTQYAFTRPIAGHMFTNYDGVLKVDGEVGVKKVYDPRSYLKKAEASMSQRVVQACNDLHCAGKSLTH
Rv3671c inh = inhibitors of M. tuberculosis serine protease Rv3671c | AID 2606 | P9WHR9 | actives 0.048% (n = 320,000) | inhibition, % at 5.96 µM; in the data active = inhibition above about 38%;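 note: extracellular domain of Rv3671c used as enzyme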
Mtb UGM inh = Mtb UDP-galactopyranose mutase inhibition; purified UGM, fluorescence polarization probe displacement; inhibition, % at 10 µM; actives 0.06% (n = 320,000); P9WIQ1; AID 504406; in the data active = inhibition above about 10%, passing the limit was not always enough
GDH-TPI counter-1 = GDH-TPI coupled enzyme inhibition counter-screen | GDH-TPI coupled enzyme counterscreen, NADH absorbance | inhibition, % at 4.8 µM | actives 1.2% (n = 360,000) | AID 588335; in the data active = inhibition above about 30%
Mtb betalactam = beta-lactam sensitization of Mtb H37Rv; actives 0.27% (n = 330,000); M. tuberculosis H37Rv growth with meropenem, percent inhibition; inhibition, % at 25 µM; call rule not given here;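 note: growth measured after seven days incubation then overnight dye step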
Mtb FBA confirm = confirmation of M. tuberculosis fructose-bisphosphate aldolase inhibitors | actives 78% (n = 5,600) | inhibition, % at 1 µM | AID 651616 | purified M. tuberculosis FBA, fluorescence read-out | shares compounds with Mtb FBA inh
GDH-TPI counter-2 = GDH-TPI inhibition counter-screen for FBA inhibitors | shares compounds with Mtb FBA inh | inhibition, % at 1 µM | actives 81% (n = 5,600) | GDH-TPI coupled enzyme counterscreen, fluorescence; in the data active = inhibition above about 10%
GDH-TPI dose = GDH-TPI dose response counter-screen for Mtb FBA | shares compounds with Mtb FBA inh | GDH-TPI coupled enzyme assay, fluorescence, artifact counterscreen | IC50, µM | actives 79% (n = 170); call rule not given here
Each line names hits and unclear results; the compound was inactive in the other large screens (follow-up assays come after a bar, where shown). Cut-off read from the data, not from the text of the source, unless noted: active = inhibition above about 27%; inactive = the rest.

COc1ccc2[nH]c(C(=O)NCCCN3CCCC3=O)c(C)c2c1	Mtb FBA inh 58 | Mtb FBA confirm inactive | GDH-TPI counter-2 inactive
CS(=O)(=O)NN1C(=O)c2ccccc2NC1c1cccs1 (stereo not given)	none
COCCN1CCN(C(=O)c2cc(COc3cncc(Cl)c3)on2)CC1	none (no result: Rv3671c inh)
Cc1ccc(C2C=C(c3ccccc3)Nc3ncnn32)cc1 (stereo not given)	Mtb FBA inh 30.1 | Mtb FBA confirm 38.3 | GDH-TPI counter-2 26.1
O=C(Cc1ccccc1)NNc1c2ccccc2nc2ccccc12	none
COCC(C)NC(=O)CCS(=O)(=O)c1nc(-c2ccc(OC)cc2)cc(C(F)(F)F)n1 (stereo not given)	Mtb FBA inh 77.5, GDH-TPI counter-1 36.4 | Mtb FBA confirm active | GDH-TPI counter-2 active
CCCn1c(=N)c(C#N)cc2c(=O)n3cccc(C)c3nc21	none (no result: Mtb FBA inh, GDH-TPI counter-1)
COc1cc(/C=C/C(=O)Nc2ccc3[nH]c(=O)[nH]c3c2)cc(OC)c1OC	none
O=C(OCc1cc(=O)oc2cc(O)ccc12)c1cc(S(=O)(=O)N2CCOCC2)ccc1F	Mtb FBA inh 41 | Mtb FBA confirm inactive | GDH-TPI counter-2 inactive
O=C(NCCC(=O)N1CCCCCCC1)c1ccc(Cl)cc1	none
COc1ccc(CCNC(=O)C2CCN(C(=O)c3ccc([N+](=O)[O-])cc3)CC2)cc1	none
COc1ccc(-c2nc3c4ccccc4ccn3c2CC2CCCCC2)cc1OC	none (no result: Rv3671c inh, Mtb UGM inh, GDH-TPI counter-1, Mtb betalactam)
CCCC(=O)Nc1ccc2c(c1)nc1n2CCN(CCOC)C1	Mtb FBA inh 33.4 (no result: Rv3671c inh) | Mtb FBA confirm active | GDH-TPI counter-2 178.8
CCSc1nnc(-c2ccc(S(=O)(=O)N3CCCC3)cc2)n1C	Mtb FBA inh 33 | Mtb FBA confirm inactive | GDH-TPI counter-2 inactive
O=C1c2ccccc2NC2(CCCC2)N1O	none
Cc1nnsc1C(=O)NNC(=O)c1cccc2ccccc12	none
CC(C)n1cnc2c(Nc3cccc(F)c3)nc(NCCO)nc21	Mtb FBA inh 32 | Mtb FBA confirm 109 | GDH-TPI counter-2 91
c1cncc(C2Nc3ccccc3-c3nc4ccccc4n32)c1 (stereo not given)	Mtb FBA inh 35.9 | Mtb FBA confirm 115.2 | GDH-TPI counter-2 92.2
NC(=O)C1CCN(C(=O)CCC(=O)c2ccc(F)cc2)CC1	Mtb FBA inh 53 | Mtb FBA confirm 136 | GDH-TPI counter-2 128
COc1ccc2[nH]c(C(=O)NCCCn3ccnc3)cc2c1	Mtb FBA inh 86.0 | Mtb FBA confirm 125.1 | GDH-TPI counter-2 90.1
CCOC(=O)N1CCC(NC(=O)c2ccc3c(c2)N(Cc2ccc(F)cc2)CCS3)CC1	Mtb FBA inh 71 | Mtb FBA confirm 182 | GDH-TPI counter-2 151
O=C(COc1ccc2cc(Br)ccc2c1Br)N1CCOCC1	none (no result: Rv3671c inh)
CCCCn1c(=O)c(-c2ccccc2)c(O)c2ccccc21	Mtb FBA inh 31 | Mtb FBA confirm 112 | GDH-TPI counter-2 92
Cc1cn2nc(N)c3ccccc3c2n1	Mtb FBA inh 41.7 | Mtb FBA confirm active | GDH-TPI counter-2 active
O=c1oc2cc(O)ccc2cc1-c1nc2c(s1)CCc1ccccc1-2	Mtb FBA inh 37.9 | GDH-TPI counter-2 active
CCOC(=O)c1cn(Cc2ccc(Cl)cc2Cl)c2cc(C)nn2c1=O	Mtb FBA inh 29.1 | Mtb FBA confirm 72.2 | GDH-TPI counter-2 58.8
CCCn1c(-c2ccc(OC)cc2)nc2ccccc21	Mtb betalactam inconclusive
COc1ccc(-c2cnc3c(c2)CCC3(C#N)C#N)cc1	Mtb FBA inh 58 | Mtb FBA confirm 50 | GDH-TPI counter-2 33
Cc1cccc(-c2nc(C#N)c(NCc3ccco3)o2)c1	Mtb FBA inh 48 | Mtb FBA confirm 165 | GDH-TPI counter-2 135
Cc1ccc(O)c(C(=O)/C=C/c2ccc3c(c2)OCCO3)c1	none
N#Cc1nc(-c2ccc(F)cc2)oc1NCc1ccco1	Mtb FBA inh 71 | Mtb FBA confirm 107 | GDH-TPI counter-2 73
CCOc1ccc2[nH]c(C(=O)N/N=C/c3ccccc3OC)cc2c1	none
COc1ccccc1-c1c(C#N)c(N)nc2c1CCc1ccccc1-2	Mtb FBA inh 42 | Mtb FBA confirm active | GDH-TPI counter-2 active
CCOc1ccc(/C=N/n2c(C)nnc2C)cc1OC	none
CC(=O)Nc1ccc(/C=N/NC(=O)c2cc3ccccc3nc2C)cc1	none
COc1ccc(/C=C2\N=C(c3ccccc3Cl)NC2=O)cc1	none (no result: Rv3671c inh, Mtb UGM inh, Mtb betalactam)
O=C(N/N=C/c1ccc[nH]1)c1cc(-c2cccs2)nc2ccccc12	none
CC(C)C(=O)Nc1ncc(Cc2ccc(Cl)cc2)s1	none
Cc1ccc(NC(=O)CN(C)C(=O)Cc2ccc(Cl)cc2Cl)cc1	none
Cc1ccc(C(O)c2ncc(-c3ccc4ccccc4c3)[nH]2)c(C)c1 (stereo not given)	none (no result: Rv3671c inh, Mtb UGM inh, Mtb betalactam)
COc1ccccc1-c1c(C(F)(F)F)oc2cc(OC(=O)c3cccc([N+](=O)[O-])c3C)ccc2c1=O	none
Cc1c(-c2ccccc2)nc2ccccc2c1C(=O)Oc1ccc([N+](=O)[O-])cc1	none
CCCCN(C(=O)c1ccco1)C1CCS(=O)(=O)C1 (stereo not given)	none
COc1cc(S(C)=O)ccc1-c1nc2ncccc2[nH]1 (stereo not given)	Mtb FBA inh 55.4, GDH-TPI counter-1 32.4 | Mtb FBA confirm 89.6 | GDH-TPI counter-2 72.5
COC(=O)c1cc(OC)c(OC)cc1NC(=O)Nc1cccc(C(C)=O)c1	none
CN(C)CCCN1C(=O)C(=O)/C(=C(/O)c2ccncc2)C1c1cccnc1 (stereo not given)	none (no result: Rv3671c inh, Mtb UGM inh, Mtb betalactam)
CCCCn1c(=O)c2ccccc2c2ccccc2c1=O	none
COc1ccc2cc(-c3ccon3)ccc2c1	Mtb FBA inh 34 | Mtb FBA confirm 105 | GDH-TPI counter-2 99
Cc1ccc2nc(-c3ccc(NC(=O)CNC4CC4)cc3)sc2c1	Mtb FBA inh 27.7 (no result: Rv3671c inh, Mtb UGM inh, Mtb betalactam) | Mtb FBA confirm 48.1 | GDH-TPI counter-2 39.0
COc1ccc2[nH]c(C(=O)N(Cc3ccccn3)Cc3ccccn3)cc2c1	Mtb FBA inh 34.4 | Mtb FBA confirm 132.1 | GDH-TPI counter-2 112.9
CC1CN(C(=O)CCC(=O)N2CCCCC2)c2ccccc2O1 (stereo not given)	none
Cc1ccc2nc3c(cc(C(=O)NCc4ccco4)c(=N)n3Cc3ccco3)c(=O)n2c1	Mtb FBA inh 42 | Mtb FBA confirm 49 | GDH-TPI counter-2 36
N#Cc1nc(-c2cccc3ccccc23)oc1NCCN1CCCCC1	Mtb FBA inh 70 | Mtb FBA confirm 195 | GDH-TPI counter-2 188
Cc1ccc2nc(-c3ccc(NC(=O)CCS(=O)(=O)c4ccccc4)cc3)sc2c1	Mtb FBA inh 44.5 | Mtb FBA confirm inactive | GDH-TPI counter-2 inactive
Cc1ccc(-c2c(C(=O)N/N=C/c3cccs3)nnn2-c2nonc2N)cc1	none
